# Data published in PubChem BioAssay AID1159606 (Sanford-Burnham Center for Chemical Genomics, 2016).
# Among all 360,000 compounds or so, about 7,300 (2%) were called active. The list comes from a sample in which actives are over-represented; it also holds similar structures and randomly drawn compounds. Values without a mark were called inactive. No stated cut-off is given here; in the data, active means inhibition above about 50%; inactive means the rest.
# Assay: inhibitors of TWEAK-Fn14 signaling, primary screen, luciferase reporter cells, uHTS (AID 1159606)
# Conditions: TWEAK-stimulated Fn14 reporter cells, luciferase luminescence, 8 h; at 10 µM; stronger effect = higher value
row,Structure (SMILES),inhibition
1,COCCCNC(=O)CNC(=O)c1nn(-c2ccc(OC)cc2)c(=O)c2ccccc12,23.9%
2,CCCSc1nc2c(c(=O)n(C)c(=O)n2C)n1Cc1ccc(C)cc1,68.3% (active)
3,COc1ccc(/C(O)=C2/C(=O)C(=O)N(c3nc(C)c(C)s3)C2c2ccco2)cc1 (stereo unspecified),15.4%
4,O=C(Nc1ccc(CSc2ccccc2)cc1)c1ccc(CN2CCOCC2)cc1,62.3% (active)
5,O=C1c2ccccc2C(Nc2ccc3c(c2)OCCO3)N1Cc1ccco1 (stereo unspecified),70.9% (active)
6,Cc1cc(S(=O)(=O)N2CCOCC2)ccc1OCC(=O)Nc1cccc(C(F)(F)F)c1,21.1%
7,CCOC(=O)C(=Cc1ccccc1)C(=O)c1ccccc1,98.4% (active)
8,O=C(NCc1ccccc1)C(=O)NCC1OCCN1S(=O)(=O)c1ccc(Br)cc1 (stereo unspecified),-2.34%
9,O=C(N/N=C/c1cc(Br)c(O)c([N+](=O)[O-])c1)C(O)(c1ccccc1)c1ccccc1,-0.77%
10,COc1ccc(-c2nc3ccc(Br)cn3c2Cc2ccc(C)cc2)cc1OC,-20.3%
11,COc1ccc(C2(C)ON(c3ccccc3C(F)(F)F)C2=O)cc1 (stereo unspecified),-8.35%
12,CCOc1ccc(CCN2C(=O)C(=O)N([C@@H](CC(C)C)CN3CCC[C@H]3CN3C(=O)C(=O)NC[C@@H]3Cc3ccccc3)C[C@@H]2CC(C)C)cc1,18.1%
13,COc1ccccc1C(=O)NC(=S)Nc1ccccc1N1CCCCC1,53.6% (active)
14,O=C(CCCC(=O)N(CC(=O)NC1CCCC1)Cc1ccccc1Cl)Nc1ccccn1,5.53%
15,FC(F)(F)c1cc(C(F)(F)F)c2ccc(N3CCN(c4ccccc4)CC3)nc2n1,-12.2%
16,COc1ccccc1-n1c(SCC(=O)Nc2ccc(Cl)cc2)nc(O)c(Cc2ccccc2)c1=O,-7.18%
17,Cc1ccc(Oc2cc(NC(=O)CCCn3nc(C)c([N+](=O)[O-])c3C)cc([N+](=O)[O-])c2)cc1,29.9%
18,C#CCN(N(C)c1ncc(C(F)(F)F)cc1Cl)S(=O)(=O)c1ccc2ccccc2c1,18%
19,Cc1cc(Cl)c2oc(C(=O)NC(C)c3ccncn3)c(C)c2c1 (stereo unspecified),-26.6%
20,Cc1ccc(N2C(=O)CN=C2Nc2nc(C)cc(C)n2)cc1,4.62%
21,O=C(Cn1cnc2ccccc2c1=O)NCC1COc2ccccc2O1 (stereo unspecified),9.26%
22,CNc1cncc(-c2ccc(NS(C)(=O)=O)cc2)n1,34.6%
23,N#Cc1c(-c2cccs2)nc(SCC(=O)c2ccc(Br)cc2)[nH]c1=O,-12.4%

row,Structure (SMILES),inhibition
1,CN(C)c1ccc2c(=O)[nH][nH]c(=O)c2c1,-6.35%
2,CCOC(=O)[C@]12CCC=C1N(CCC1=CCCCC1)C(=O)[C@H](CC(=O)NCc1ccc(C)o1)C2,5.47%
3,O=C1/C(=C\c2ccc([N+](=O)[O-])cc2)CS(=O)(=O)C/C1=C/c1ccc([N+](=O)[O-])cc1,103% (active)
4,COc1ccc(CCNC(=O)C2CCCN(Cc3nc(-c4cccc(Cl)c4)oc3C)C2)cc1OC (stereo unspecified),25.8%
5,COc1cccc(CN(C)CC2CCCN(CCc3ccc(Cl)cc3)C2)c1OC (stereo unspecified),-2.09%
6,Cc1ccc(C)c(N2CCN(C(=O)CCCCn3c(=O)[nH]c4ccccc4c3=O)CC2)c1,50.3% (active)
7,CCOc1ccc(NC(=O)c2ccc(NC(=O)CN3C(=O)C(=O)N(CC(C)C)C3=O)cc2)cc1,-46.8%
8,CCCNC(=O)C1(C)CCN(C(=O)c2ccc(F)cc2Cl)C1 (stereo unspecified),2.61%
9,Cc1nn(-c2ccccc2)c(C)c1NC(=O)CCl,6.77%
10,CC1CCc2sc3nc(N4CCN(CCO)CC4)n4ncnc4c3c2C1 (stereo unspecified),-63.4%
11,CSc1nnc(SCc2nc3sc(C(=O)O)c(C)c3c(=O)[nH]2)s1,15.4%
12,O=C(O)c1cc(S(=O)(=O)N(Cc2ccccc2)c2cccc(C(F)(F)F)c2)ccc1Cl,9.03%
13,COc1ccc(C(=O)OCC(=O)c2ccc(Cl)s2)c(OC)c1OC,-38.7%
14,O=C1c2ccccc2C(=O)N1CC1c2ccccc2CCN1S(=O)(=O)c1ccccc1 (stereo unspecified),4.13%
15,CCCCCCCCN1C(=O)[C@H](CC(=O)NCC23CC4CC(CC(C4)C2)C3)C[C@@]2(C(=O)OC)CCCCC=C12,8.39%
16,COC(=O)C(C)N(C#N)c1nc(C)nc(C)n1 (stereo unspecified),-3.55%
17,CC1(C(=O)NS(=O)(=O)c2cccc(F)c2)CCN1C(=O)c1cccc2ccccc12 (stereo unspecified),-20.6%
18,COc1cccc(C2c3[nH]c4ccccc4c3CCN2Cc2cccc(C)n2)c1 (stereo unspecified),1.39%
19,O=C(OCc1ccccc1F)c1ccc2c(c1)OCCO2,-12.5%
20,CCOc1cc(/C=C(/C#N)c2ccc(Cl)cc2)cc(Cl)c1OCC(=O)O,83.5% (active)
21,COc1cccc(CN2C(=O)CCC2(C)C(=O)NC2CCCCCC2)c1 (stereo unspecified),9.99%
22,COc1ccc(-c2cc(C(=O)N(C)Cc3ccc(OC)c(OC)c3OC)c3ccccc3n2)cc1OC,19.7%
23,O=C(CC1CCCCC1)NCc1ccc(F)cc1,7.42%

row,Structure (SMILES),inhibition
1,O=C(O)CC(Cn1cnnn1)c1ccccc1 (stereo unspecified),0.41%
2,CC(C)(C)c1nc2ccccc2c(=O)n1N1C(=O)c2ccccc2C1=O,20.8%
3,CCOC(=O)/C(=N\Nc1ccccc1[N+](=O)[O-])c1csc(Nc2ccccc2)n1,8.54%
4,Cc1ccc(NC(=O)N2CCSc3ccccc32)cc1,-12.4%
5,Cn1c(-c2ccc(F)cc2)cc2onc(-c3ccccc3Cl)c2c1=O,6.49%
6,Cc1ccc(S(=O)(=O)Nc2nc3ccccc3nc2N2CCc3ccccc3C2)cc1,86.8% (active)
7,COc1ccc(CN(Cc2ccco2)S(=O)(=O)c2ccc(S(=O)(=O)N3CCCC3)cc2)cc1,-30.2%
8,Cc1nc(NC(=O)c2ccc3c(c2)OCCO3)ccc1Br,30.4%
9,Cc1ccsc1C(=O)OCC(=O)NCCc1ccccc1,-22.4%
10,Cc1nc(Nc2ccccc2F)c2nnn(Cc3ccccc3Cl)c2n1,20%
11,O=C(CSc1ccc([N+](=O)[O-])cn1)Nc1ccc(N2CCOCC2)c(Cl)c1,-16.6%
12,CCc1nc2c(OCC(N)=O)cccn2c1N(C)C(=O)c1ccc(OC)cc1,-0.65%
13,CCOc1ccc(C(=O)NC(=S)Nc2ccc(NC(=O)C(C)C)cc2)cc1[N+](=O)[O-],3.3%
14,O=C(/C=C/[C@H]1O[C@@H](n2ccc(=O)[nH]c2=O)[C@H](O)[C@@H]1O)NCc1ccccn1,9.38%
15,NS(=O)(=O)c1ccc2nc(NC(=O)C3=COCCO3)sc2c1,24.4%
16,Cc1nc(SCC(=O)c2ccccc2)c([N+](=O)[O-])[nH]1,9.51%
17,CCSc1nc(=S)n(CC)c(C)c1C(C)=O,-1.72%
18,Cc1ccc(-c2csc(NC(=O)C3=COCCO3)n2)cc1C,1.4%
19,COc1cc2c(=O)n(C)c3ccccc3c2cc1OC,-37.3%
20,COc1cccc(/C=C/c2ccc3ccccc3n2)c1OC(C)=O,86.8% (active)
21,O=C(COC(=O)c1ccc(NS(=O)(=O)c2cccs2)cc1O)Nc1ccc(F)cc1,1.2%
22,O=C(NC(Nc1nc2ccc([N+](=O)[O-])cc2s1)(C(F)(F)F)C(F)(F)F)c1ccccc1,57.6% (active)
23,O=C(Cn1nnc2ccccc2c1=O)Nc1cc(C(F)(F)F)ccc1N1CCOCC1,1.74%

row,Structure (SMILES),inhibition
1,CSc1ncccc1C(=O)Nc1nc2ccc(F)cc2s1,76.2% (active)
2,CCc1ccc2oc(-c3ccc(N)cc3)nc2c1,60.2% (active)
3,CCOc1ccc(CCNC(=O)COC(=O)C2CCN(c3ccc(C(F)(F)F)cn3)CC2)cc1OCC,6.43%
4,COc1ccc(Nc2ncc(F)c(N3CCOCC3)n2)cc1,60.1% (active)
5,CCC(C)NC(=O)CN(C1CCCCC1)S(C)(=O)=O (stereo unspecified),5.8%
6,COc1cc(C(F)(F)F)nc2c(Br)c(C(C)(C)C)nn12,15.2%
7,O=C(Nc1cccc2ccccc12)c1[nH]c(-c2ccccc2)c2c1C(=O)N(C1CC1)C2=O,-46.7%
8,Cc1ccc(S(=O)(=O)N(CC(=O)N/N=C/c2ccc(F)cc2)c2cccc3cccnc23)cc1,-1.02%
9,CC(Oc1ccc(Cl)cc1)c1ccnn1S(C)(=O)=O (stereo unspecified),8.92%
10,Cc1cc(C(=O)N2CCN(c3ccccn3)CC2)c(C)o1,-12.8%
11,COc1ccc(C(=O)N2CCCCC2c2cc(C(=O)Nc3ccccc3)no2)cc1 (stereo unspecified),-7.61%
12,CCOC(=O)[C@H]1Nc2ccc(Cl)cc2[C@@H]2[C@H]1C1CC(c3ccccc31)N2C(=O)OCc1ccccc1 (stereo partly specified),-23.5%
13,CC(C)C(=O)N1CCC2(CC1)Oc1ccc(F)cc1C(=O)C21CC(c2ccccc2)=NO1 (stereo unspecified),-32.9%
14,Cn1ccc(=Nc2ccc(NC(=O)c3ccc(N=c4ccn(C)c5ccc([N+](=O)[O-])cc45)cc3)cc2)cc1,11.6%
15,Fc1ccc2[nH]c3c(N4CCSCC4)ncnc3c2c1,77.1% (active)
16,CCSc1nsc(NC(=O)Nc2cccc(C(C)=O)c2)n1,87.9% (active)
17,Cc1nc2nc(SCC(=O)c3ccccc3)[nH]c2cc1Br,-4.34%
18,CCOC(=O)c1sc2nc(C)nc(Nc3ccc(OC)c(OC)c3)c2c1C,10.5%
19,O=C(Nc1ccccc1Cl)/C(Cl)=C(\Cl)S(=O)c1ccccc1 (stereo unspecified),105% (active)
20,O=[N+]([O-])c1ccc(CN2CC(N3CCC(c4ccccc4)CC3)CS2(=O)=O)cc1 (stereo unspecified),-12.9%
21,C/C(CC1CC(C)(C)OC1=O)=N/Nc1nc(-c2ccccc2)cs1 (stereo unspecified),-29.9%
22,CCCNS(=O)(=O)c1ccc(CCC(=O)NCc2cccnc2)cc1,6.9%
